Experiment [1] in a line: blockers of IL-6 STAT3 signaling – U3A cells, luciferase, luminescence, confirmation (AID 1265;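 active means inhibition above the hit cutoff computed for the primary STAT3 screen, cut at about 44% in these data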;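 further: 0% = IL-6 plus DMSO and 100% = IL-6 plus nifuroxazide control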). The conditions noted are these: IL-6 STAT3 luciferase reporter, at 5.7 µM, hits give high values, cell line lacks STAT1.
A short description of experiment [2]: inhibition of TNF-alpha-driven NF-kB transcription – cell-based, HEK293T, luciferase, TNF-alpha stimulus, counter-screen for STAT3 inhibitor project, confirmation (AID 1308;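 active means inhibition above the mean of solvent-only control wells plus 3 SD, cutoff set per campaign, cut at about 13% in these data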;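 further: 0% = TNF-alpha with DMSO and 100% = TNF-alpha with MG high control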). The conditions noted are these: HEK293T NF-kB luciferase reporter, TNF-alpha induced; at 5.7 µM; hits give high values.
A short description of experiment [3]: inhibition of STAT1-driven transcription – cell-based, NIH 3T3, luciferase luminescence, IFN-gamma, counter-screen for STAT3 inhibitor project, confirmation (AID 1317).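 Further: 0% = DMSO with IFN-gamma and 100% = nifuroxazide control.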 The conditions noted are these: NIH 3T3 STAT1-luciferase reporter, IFN-gamma induced, at 5.7 µM, hits give high values.
Experiment [4] is described as follows: StAR promoter reporter inhibitors, counter-screen for LRH-1 inverse agonist project, cell-based, luminescence, high throughput (AID 651611; in the data active means inhibition above about 28%). The conditions noted are these: StAR promoter luciferase reporter counterscreen, at 3.6 µM, hits give high values.
Experiment [5] addresses Nuclear receptor subfamily 5 group A member 2 (Homo sapiens) (UniProt O00482). The experiment is described as follows: NR5A2 activity suppression in reporter cells – cell-based, luminescence, confirmation (AID 651613; in the data active means inhibition above about 42%;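 further: HEK293T cells co-transfected with LRH-1 and StAR promoter luciferase reporter; 0% = vehicle wells and 100% = parental cells lacking receptor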). Conditions: cell-based LRH-1 luciferase reporter, inverse agonism; at 3.6 µM; hits give high values.
The target of experiment [6] is Steroidogenic factor 1 (Homo sapiens) (UniProt Q13285). The experiment is described as follows: inverse agonism at SF1 nuclear receptor – cell-based, luminescence, high throughput, counter-screen for LRH-1 inverse agonist project (AID 651614; in the data active means inhibition above about 44%;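 further: cells cotransfected with StAR promoter reporter and SF1 expression vector; 0% = vehicle on cells with receptor and 100% = vehicle on cells lacking receptor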). Conditions: cell-based SF1 luciferase reporter, at 3.6 µM, hits give high values.
A short description of experiment [7]: compounds suppressing VP16-driven luciferase signal – cell-based, luminescence, high throughput, counter-screen for LRH-1 inverse agonist project (AID 651615; in the data active means inhibition above about 33%). The conditions noted are these: Gal4-VP16 luciferase reporter cells, at 3.6 µM, hits give high values.
Experiment [8] is described as follows: VP16-driven transactivation reporter suppression – cell-based, luminescence, HEK293, counter-screen for COUP-TFII antagonist project (AID 687007; in the data active means inhibition above about 13%). The conditions noted are these: HEK293 Gal4-VP16 luciferase reporter, at 8.5 µM, hits give high values.
In experiment [9] the target is COUP transcription factor 2 (Homo sapiens) (UniProt P24468). The experiment is described as follows: retest of COUP-TFII reporter suppressors – cell-based, luciferase reporter, HEK293, triplicate, confirmation (AID 687008;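 active means mean inhibition over three repeats above a set limit taken from the earlier primary screen, cut at about 38% in these data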;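 further: 100% = cells given the luciferase reporter alone without the COUP-TF2 vector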). The conditions noted are these: HEK293 NGFI-A luciferase reporter, luminescence; at 8.5 µM; hits give high values.
Experiment [10] addresses Oxysterols receptor LXR-beta (Homo sapiens) (UniProt P55055). The experiment is described as follows: nonspecific reporter activation via LXR – cell-based, luminescence, HEK293, H. contortus campaign, counter-screen for hcDAF-12 agonist project, confirmation (AID 743027;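 active means mean percent activation of the reporter above a cutoff set as the average over tested compounds plus their standard deviation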). The conditions noted are these: HEK293 Gal4-LXR tk-luc reporter, 24 h, at 6.8 µM, hits give high values, normalized: DMSO 0%, positive control 100%.

Experiment [11] concerns Nuclear hormone receptor DAF-12 (Haemonchus contortus). The experiment is described as follows: hcDAF-12 luciferase reporter activation, retest – cell-based, luminescence, HEK293, lit1-tk-luc, triplicate, confirmation (AID 743032;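 active means mean activation across triplicate tests above the threshold derived from the earlier primary screen, cut at about 5.5% in these data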;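 further: 0% = DMSO only wells and 100% = 3 µM Δ7-dafachronic acid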). Conditions: HEK293 hcDAF-12 lit1-tk-luc reporter, at 6.8 µM, hits give high values, % of Δ7-dafachronic acid response.
In experiment [12] the test system is DAF-12 nuclear receptor (Heterodera glycines), GAL4-LBD fusion. The experiment is described as follows: hgDAF-12 GAL4 fusion reporter activation, retest – cell-based, luminescence, HEK293, GAL4-LBD fusion, confirmation (AID 743050;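 active means mean activation over triplicate wells above the hit cutoff derived from the earlier primary screen, cut at about 11% in these data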;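 further: 0% = DMSO low control and 100% = 2 mM sodium butyrate high control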). Conditions: HEK293 GAL4-hgDAF12 luciferase reporter, agonist mode; at 6.8 µM; hits give high values; percent of butyrate response.
For experiment [13], the target named is Oxysterols receptor LXR-beta (Homo sapiens) (UniProt P55055). The experiment is described as follows: nonspecific reporter activation via LXR – cell-based, luminescence, HEK293, H. glycines campaign, counter-screen for hgDAF-12 agonist project, confirmation (AID 743051;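 active means mean activation of the triplicate above a set limit carried over from the primary screen, none filed active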). The conditions noted are these: HEK293 Gal4-LXR luciferase reporter, 24 h; at 6.8 µM; hits give high values.

Experiment [14] addresses Photoreceptor-specific nuclear receptor (Homo sapiens) (UniProt Q9Y5X4). The experiment is described as follows: retest of NR2E3-NCOR disrupting agonists – cell-based, luminescence, CHO-S two-hybrid, confirmation (AID 624378;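 active means average inhibition above a cutoff equal to the mean inhibition of all tested compounds plus one SD, cut at about 70% in these data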;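 further: 0% = DMSO in NR2E3 cells and 100% = DMSO in cells lacking NR2E3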). Conditions: CHO-S mammalian two-hybrid NR2E3-NCOR, luciferase luminescence; at 3.98 µM; hits give high values.
Experiment [15] in a line: nonselective effects on VP16 transactivation – cell-based, luminescence, CHO-S, high throughput, counter-screen for NR2E3 agonist project, confirmation (AID 624379;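 active means mean inhibition above a cutoff equal to the average over all tested compounds plus one standard deviation, cut at about 70% in these data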;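 further: 0% = DMSO with VP16-transfected cells and 100% = DMSO with cells lacking VP16; higher means less reporter light so more repression of VP16 activity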). The conditions noted are these: CHO-S GAL4-VP16 luciferase reporter, at 3.98 µM, hits give high values.
Experiment [16] has as its target Peroxisome proliferator-activated receptor gamma (Homo sapiens) (UniProt P37231). The experiment is described as follows: retested PPARg-SRC-2 recruitment enhancers – biochemical, HTS, confirmation (AID 1297; in the data active means activation above about 22%;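 further: 0% = vehicle alone and 100% = reference agonist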). The conditions noted are these: biochemical SRC-2 recruitment by PPARgamma; at 8 µM; hits give high values.
For experiment [17] the target is unchanged. The experiment is described as follows: retest of SRC-1 recruitment enhancers for PPARgamma – biochemical, confirmation (AID 1300; in the data active means activation above about 20%;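 further: 0% = vehicle wells and 100% = reference agonist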). Conditions: PPARgamma–SRC-1 coactivator recruitment biochemical assay; at 8 µM; hits give high values.
Experiment [18] concerns the target Peroxisome proliferator-activated receptor gamma (Homo sapiens) + Nuclear receptor coactivator 3 (Homo sapiens) (UniProt P37231+Q9Y6Q9). The experiment is described as follows: agonists promoting SRC-3 binding to PPARgamma – biochemical, confirmation (AID 1301; in the data active means activation above about 24%;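 further: 0% = vehicle wells and 100% = reference agonist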). Conditions: biochemical PPARgamma-SRC-3 coactivator recruitment, agonist mode; at 8 µM; hits give high values.

The structures appear in SMILES notation. A number with no mark means an inactive call. Some of the results follow. Calls of active or inactive are those of the source.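 How the source made its calls, unless noted: active means inhibition above the mean plus 3 SD of solvent-only control wells, limit set per screening run (cut at about 16% in these data); inactive means the rest.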

Sequence of Oxysterols receptor LXR-beta (Homo sapiens) (P55055 whole entry, looked up, the tested form may be a part): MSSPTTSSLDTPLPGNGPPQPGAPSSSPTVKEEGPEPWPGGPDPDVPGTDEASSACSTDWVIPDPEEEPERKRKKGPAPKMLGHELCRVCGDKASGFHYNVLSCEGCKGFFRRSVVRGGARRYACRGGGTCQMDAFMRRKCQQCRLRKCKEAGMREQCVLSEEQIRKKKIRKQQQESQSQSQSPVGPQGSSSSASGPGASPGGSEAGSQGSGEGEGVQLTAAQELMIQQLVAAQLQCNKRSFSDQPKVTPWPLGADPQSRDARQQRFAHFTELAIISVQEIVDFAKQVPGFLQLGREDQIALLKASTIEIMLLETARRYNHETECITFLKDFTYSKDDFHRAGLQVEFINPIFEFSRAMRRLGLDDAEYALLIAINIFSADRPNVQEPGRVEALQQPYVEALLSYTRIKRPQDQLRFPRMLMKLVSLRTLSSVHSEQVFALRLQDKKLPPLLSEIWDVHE
Sequence of Peroxisome proliferator-activated receptor gamma (Homo sapiens) (P37231 whole entry, looked up): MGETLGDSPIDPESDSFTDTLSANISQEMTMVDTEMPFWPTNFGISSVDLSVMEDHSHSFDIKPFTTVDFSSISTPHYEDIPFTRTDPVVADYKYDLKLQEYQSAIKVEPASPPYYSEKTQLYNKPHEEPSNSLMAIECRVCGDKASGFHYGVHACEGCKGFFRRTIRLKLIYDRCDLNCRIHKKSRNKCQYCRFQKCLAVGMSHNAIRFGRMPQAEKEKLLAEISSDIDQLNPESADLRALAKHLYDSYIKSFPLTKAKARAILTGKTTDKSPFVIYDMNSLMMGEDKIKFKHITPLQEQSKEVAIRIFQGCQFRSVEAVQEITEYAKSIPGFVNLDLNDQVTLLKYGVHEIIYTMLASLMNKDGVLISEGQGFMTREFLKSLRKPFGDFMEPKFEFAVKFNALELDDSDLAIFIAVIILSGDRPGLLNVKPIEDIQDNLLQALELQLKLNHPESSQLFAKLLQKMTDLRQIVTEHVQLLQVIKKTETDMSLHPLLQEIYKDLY
Sequence of Nuclear receptor subfamily 5 group A member 2 (Homo sapiens) (O00482 whole entry, looked up): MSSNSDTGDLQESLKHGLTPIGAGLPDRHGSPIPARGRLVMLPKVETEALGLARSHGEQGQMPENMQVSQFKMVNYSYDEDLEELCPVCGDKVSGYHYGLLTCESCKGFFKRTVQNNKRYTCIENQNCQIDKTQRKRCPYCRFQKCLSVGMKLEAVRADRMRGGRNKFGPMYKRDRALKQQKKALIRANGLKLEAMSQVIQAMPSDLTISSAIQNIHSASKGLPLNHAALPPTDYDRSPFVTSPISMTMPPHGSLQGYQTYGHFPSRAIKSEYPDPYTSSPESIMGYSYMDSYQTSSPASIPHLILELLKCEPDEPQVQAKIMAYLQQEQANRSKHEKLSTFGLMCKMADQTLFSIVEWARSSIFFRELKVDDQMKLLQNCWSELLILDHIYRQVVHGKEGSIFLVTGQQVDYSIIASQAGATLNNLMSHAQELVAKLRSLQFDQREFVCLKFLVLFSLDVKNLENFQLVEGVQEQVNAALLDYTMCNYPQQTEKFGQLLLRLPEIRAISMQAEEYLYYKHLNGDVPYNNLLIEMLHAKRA
Sequence of Peroxisome proliferator-activated receptor gamma (Homo sapiens) + Nuclear receptor coactivator 3 (Homo sapiens) (P37231 whole entry, looked up): as the sequence (P37231 whole entry, looked up) above
Sequence of Peroxisome proliferator-activated receptor gamma (Homo sapiens) + Nuclear receptor coactivator 3 (Homo sapiens) (Q9Y6Q9 whole entry, looked up): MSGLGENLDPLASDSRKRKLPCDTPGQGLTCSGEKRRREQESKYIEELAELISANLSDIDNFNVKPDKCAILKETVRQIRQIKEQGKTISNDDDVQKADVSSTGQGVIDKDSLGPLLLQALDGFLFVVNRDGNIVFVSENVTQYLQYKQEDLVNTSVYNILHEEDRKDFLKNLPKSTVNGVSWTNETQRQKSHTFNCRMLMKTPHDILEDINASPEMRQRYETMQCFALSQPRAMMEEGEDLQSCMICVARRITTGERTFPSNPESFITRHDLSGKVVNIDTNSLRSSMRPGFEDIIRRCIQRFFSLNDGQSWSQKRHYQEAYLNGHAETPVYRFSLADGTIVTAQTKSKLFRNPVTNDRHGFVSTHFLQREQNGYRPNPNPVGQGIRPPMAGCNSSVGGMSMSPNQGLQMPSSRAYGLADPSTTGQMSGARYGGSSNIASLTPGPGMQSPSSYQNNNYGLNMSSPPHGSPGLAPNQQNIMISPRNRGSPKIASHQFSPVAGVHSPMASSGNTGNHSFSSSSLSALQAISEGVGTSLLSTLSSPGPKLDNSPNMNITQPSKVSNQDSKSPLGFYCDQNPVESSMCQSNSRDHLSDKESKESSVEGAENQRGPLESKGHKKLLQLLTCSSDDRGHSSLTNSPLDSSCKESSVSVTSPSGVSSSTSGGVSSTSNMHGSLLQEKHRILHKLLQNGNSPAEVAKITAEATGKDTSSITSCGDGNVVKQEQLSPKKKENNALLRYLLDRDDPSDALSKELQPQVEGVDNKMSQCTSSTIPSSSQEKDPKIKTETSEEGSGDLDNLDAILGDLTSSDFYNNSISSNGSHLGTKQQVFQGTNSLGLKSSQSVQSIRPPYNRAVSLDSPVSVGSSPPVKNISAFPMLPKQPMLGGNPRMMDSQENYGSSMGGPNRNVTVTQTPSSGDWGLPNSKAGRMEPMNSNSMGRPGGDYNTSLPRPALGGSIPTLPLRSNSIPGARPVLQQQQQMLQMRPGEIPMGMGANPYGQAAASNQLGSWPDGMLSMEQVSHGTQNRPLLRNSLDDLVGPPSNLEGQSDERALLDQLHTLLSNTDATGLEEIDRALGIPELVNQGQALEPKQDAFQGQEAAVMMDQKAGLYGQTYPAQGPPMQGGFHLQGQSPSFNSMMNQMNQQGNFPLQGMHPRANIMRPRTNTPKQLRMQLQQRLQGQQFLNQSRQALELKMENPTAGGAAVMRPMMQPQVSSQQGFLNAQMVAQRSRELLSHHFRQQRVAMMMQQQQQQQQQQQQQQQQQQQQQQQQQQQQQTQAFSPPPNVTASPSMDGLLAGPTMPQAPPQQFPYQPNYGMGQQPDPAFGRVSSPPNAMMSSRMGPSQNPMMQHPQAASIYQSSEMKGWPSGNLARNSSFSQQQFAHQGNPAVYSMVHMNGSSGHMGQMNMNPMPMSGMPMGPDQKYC
Sequence of Steroidogenic factor 1 (Homo sapiens) (Q13285 whole entry, looked up, the tested form may be a part): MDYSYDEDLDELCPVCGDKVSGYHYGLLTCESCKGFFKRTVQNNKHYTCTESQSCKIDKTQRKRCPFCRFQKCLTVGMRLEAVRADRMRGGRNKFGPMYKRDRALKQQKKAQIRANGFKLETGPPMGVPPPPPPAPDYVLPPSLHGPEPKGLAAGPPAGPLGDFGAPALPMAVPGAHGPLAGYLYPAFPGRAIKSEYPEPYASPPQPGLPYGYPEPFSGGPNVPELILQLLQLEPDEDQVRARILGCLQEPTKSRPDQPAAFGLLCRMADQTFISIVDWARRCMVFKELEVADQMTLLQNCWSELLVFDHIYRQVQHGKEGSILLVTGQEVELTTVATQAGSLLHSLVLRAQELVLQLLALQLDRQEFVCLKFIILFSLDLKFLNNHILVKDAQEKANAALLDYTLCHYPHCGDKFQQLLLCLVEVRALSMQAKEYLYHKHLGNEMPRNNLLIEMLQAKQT
Sequence of COUP transcription factor 2 (Homo sapiens) (P24468 whole entry, looked up): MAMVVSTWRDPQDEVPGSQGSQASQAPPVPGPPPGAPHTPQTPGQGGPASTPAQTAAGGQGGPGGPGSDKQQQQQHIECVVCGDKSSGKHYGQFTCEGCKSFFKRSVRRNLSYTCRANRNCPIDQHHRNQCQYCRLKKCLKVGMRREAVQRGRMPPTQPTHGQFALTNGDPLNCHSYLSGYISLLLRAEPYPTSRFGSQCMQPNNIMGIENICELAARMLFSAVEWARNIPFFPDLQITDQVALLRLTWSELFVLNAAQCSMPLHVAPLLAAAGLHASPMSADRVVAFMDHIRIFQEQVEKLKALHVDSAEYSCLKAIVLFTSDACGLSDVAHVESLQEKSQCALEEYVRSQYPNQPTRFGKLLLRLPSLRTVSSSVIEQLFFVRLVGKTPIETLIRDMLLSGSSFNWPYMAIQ
Sequence of Photoreceptor-specific nuclear receptor (Homo sapiens) (Q9Y5X4 whole entry, looked up): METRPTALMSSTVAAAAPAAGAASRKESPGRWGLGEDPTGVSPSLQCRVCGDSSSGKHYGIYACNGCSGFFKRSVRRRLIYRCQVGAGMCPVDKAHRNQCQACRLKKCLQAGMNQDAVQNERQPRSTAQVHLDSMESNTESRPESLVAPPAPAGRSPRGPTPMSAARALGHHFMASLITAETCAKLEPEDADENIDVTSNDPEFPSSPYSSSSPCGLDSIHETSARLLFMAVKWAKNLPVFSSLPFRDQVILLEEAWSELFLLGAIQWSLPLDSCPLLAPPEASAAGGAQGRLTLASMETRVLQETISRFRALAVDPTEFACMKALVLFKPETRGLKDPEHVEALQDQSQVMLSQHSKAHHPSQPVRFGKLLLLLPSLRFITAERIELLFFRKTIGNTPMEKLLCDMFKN

As for `O=C(Nc1ccc(CSc2ccccc2)cc1)c1ccc(CN2CCOCC2)cc1`, the inhibition in [1] is 83.7% (active); in experiment [2], 33.3% (active); in experiment [3] it was 10.4%; in [4] it was 28.7% (active); in experiment [5], 65.5% (active); in experiment [6], 63% (active). For the same molecule, the inhibition in [7] was 54.8% (active); in experiment [8], -2.4%; in experiment [9], 65.8% (active).
For `COc1cccc(-c2nc3cc(C)ccc3o2)c1`, the results for the inhibition in experiment [1], in experiment [2] and in [3] were 1.5%, -23.8% and -109%, respectively. The activation in [10] was 2.33%; in experiment [11], 16.7% (active).
For the molecule `O=C(Nc1ccn(Cc2ccccc2)n1)c1n[nH]c([N+](=O)[O-])c1Cl`, the inhibition was 12.7% in [1], -0.1% in experiment [2] and -63.1% in experiment [3]. For the same molecule, the activation is 11.6% (active) in experiment [12] and 0.82% in experiment [13].
With `CCCOC(=O)c1[nH]c2c(c1C)C(=O)CC(c1cc(OC)c(OC)c(OC)c1)C2` (stereo not given), the inhibition in [1] is 61% (active); in [2] it was 29% (active); in experiment [3], 25.8% (active); in [14], 73.9% (active); in experiment [15] it was 65%; in experiment [4], 29% (active). Besides, the inhibition was 54.7% (active) in experiment [5]; 54.1% (active) in experiment [6]; 41% (active) in experiment [7]; 6.54% in experiment [8]; 49.6% (active) in experiment [9].
Turning to `O=c1c2c(nc3cc(-c4cccc(Cl)c4)[nH]n13)CCCC2`, the inhibition was 21.9% in experiment [1], -3.1% in experiment [2] and -108% in experiment [3]. The activation was 1.76% in [10], 9.19% (active) in [11], 13.8% (active) in experiment [12] and 1.15% in experiment [13].
For the molecule `COc1ccc(Nc2ncc(F)c(N3CCOCC3)n2)cc1`, the inhibition is 3.37% in experiment [1], -21.5% in experiment [2] and -107% in [3]. The activation was 16.1% (active) in [12] and 1% in experiment [13].
Regarding `CC(C)CC(=O)N/C(N)=N/c1nc2ccccc2s1`, the inhibition in experiment [1] was 6.93%; in [2], -39.6%; in experiment [3], -138%. Also, the figures for the activation in experiment [10] and in experiment [11] were 1.25% and 5.93% (active), respectively.
In the case of `COc1ccc(-c2csc(Nc3ccccn3)n2)cc1`, the inhibition in [1] was 15.2%; in experiment [2], -36.5%; in [3], -205%. In addition, the values for the activation in experiment [10] and in experiment [11] were 1.36% and 6.22% (active), respectively.
As for `OCC1(CCc2ccccc2)CCN(Cc2ccc3nsnc3c2)CC1`, the activation is 32.8% (active) in [16], 26.3% (active) in experiment [17] and 22.9% in experiment [18].
For `O=C(CSc1c2c(nc3ccc(Cl)cc13)CCCC2)NCc1ccco1`, the activation was 19.2% in experiment [16], 15.5% in experiment [17] and 14.4% in [18].
As to `CCc1ccc2oc(-c3ccc(N)cc3)nc2c1`, the inhibition in [1] is 36.1%; in experiment [2] it was 13.1% (active); in [3], -84.8%. The activation in [10] was 1.54%; in [11], 10.2% (active); in [12], 18.3% (active); in experiment [13] it was 1.35%.

(Values after PubChem BioAssay.)
